Measured values as given in PubChem BioAssay AID504690 (Sanford-Burnham Center for Chemical Genomics, 2011).
In all, about 350,000 compounds went through this assay and about 2,700 (0.77%) were called active. The list comes from a sample in which actives are over-represented; it also holds similar structures and randomly drawn compounds. Values without a mark were called inactive.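 The calls were made as follows: active = inhibition reaching at least a set limit at 20 µM in the primary screen (cut at about 59% in these data); inactive = the rest.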

Test system: glucose-6-phosphate dehydrogenase-6-phosphogluconolactonase (Plasmodium falciparum 3D7)
Assay: inhibition of malaria parasite G6PD (PfGluPho) – biochemical, fluorescence intensity, uHTS, primary screen (AID 504690);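 also: 0% = DMSO wells with substrate and 100% = DMSO wells lacking glucose-6-phosphate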
Details: PfGluPho enzyme, NADPH resazurin-diaphorase fluorescence; at 20 µM; stronger effect = higher value

Going from `CC(C)C(=O)Nc1ccc2c3c(cccc13)CC2` to `Cc1cccc(C(=O)OC(C)C(=O)NC2CCCc3ccccc32)c1O` (stereo not given), the inhibition falls from -13.6% to -19.6%.

First: CC1CCCN(S(=O)(=O)c2ccc(N(C(=O)c3cnccn3)C(C(=O)NC3CCCCC3)c3cccs3)cc2)C1 (stereo not given)
Second: O=C(NC1CCCC1)C(c1ccc(Cl)cc1)N(C(=O)c1csnn1)C1CC1 (stereo not given)
The inhibition of the first is higher: 13.2% for the first, -0.62% for the second.

Compared with `Cc1ccc2c(c1)NCC(C(=O)NC1CCC(C)CC1)O2` (stereo not given), `Cc1ccc(-n2ncc(C(=O)NC3CC3)c2C2CCN(C(=O)OC(C)(C)C)CC2)c(C)c1` is lower in inhibition: 18.8% for the first, -21.1% for the second.

Compared with `Cc1cccc(C)c1NC(=O)CNC(=O)c1c(C)nn(-c2ccccc2)c1C`, `C/C=C/c1ccc(OCC(=O)OCC(=O)Nc2c(C)nn(-c3ccccc3)c2C)c(OC)c1` is lower in inhibition: -4.32% for the first, -4.73% for the second.

Compared with `COCC(=O)Nc1c(I)c(C(=O)NCC(O)CO)c(I)c(C(=O)N(C)CC(O)CO)c1I` (stereo not given), `Cc1oc(C)c(C(=O)NCCCC(=O)O)c1C(=O)NCCCC(=O)O` is higher in inhibition: -11% for the first, 2.34% for the second.

Going from `O=C(Nc1ccc(-c2cscn2)cc1)C1CCCN(Cc2ccc(CO)o2)C1` (stereo not given) to `COc1ccccc1C(=O)N1CCNC(=O)C1CC(=O)Nc1ccc(Cl)cc1` (stereo not given), the inhibition rises from -2.34% to -0.83%.

Compared with `O=C1/C(=C\c2cccnc2)CN(Cc2ccccc2)C/C1=C\c1cccnc1`, `Cc1ccc(-n2nc(-c3ccco3)cc2C(=O)NCc2cccnc2)cc1` is higher in inhibition: 20.5% for the first, 38.2% for the second.

Going from `COc1ccc(Cl)cc1C(=O)Nc1ccc(N(C)C(C)=O)cc1` to `COc1ccc(Cl)cc1NC(=O)CN(C)C(=O)c1cc2ccccc2cc1OC`, the inhibition rises from 7.67% to 11.4%.

First: COc1cc(OC)c(C(=O)Nc2ccccc2-c2ccccc2)cc1OC
Second: O=C(Nc1ccc2ccccc2c1[N+](=O)[O-])c1ccccc1
The inhibition of the first is lower: 6.28% for the first, 33.8% for the second.

First: O=C(NC12CC3CC(CC(C3)C1)C2)N1CCCC(CO)C1 (stereo not given)
Second: COc1ccc(Cl)cc1NC(=O)CN(C)C(=O)CNC(=O)C12CC3CC(CC(C3)C1)C2
The inhibition of the first is lower: -9.02% for the first, -2.93% for the second.

Going from `CSc1ccc(CCNC(=O)C2CCN(c3nnc(-n4cccc4)s3)CC2)cc1` to `COc1ccccc1CCCNC(=O)C1CCC(=O)N(CCN2CCOCC2)C1` (stereo not given), the inhibition falls from -2.74% to -4.18%.

First: O=C(Oc1c(-c2ccco2)oc2ccccc2c1=O)c1cccnc1
Second: COc1cccc(-n2c(=S)[nH]c3c(oc4ccccc43)c2=O)c1
The inhibition of the first is lower: -16.3% for the first, 23.4% for the second.

First: CCn1nc(C(=O)NNS(=O)(=O)c2cc(/C=C/C(=O)O)cc(OC)c2OC)c2ccccc2c1=O
Second: COc1cccc(C(=O)Nc2c3c(nn2-c2cccc(C)c2C)CS(=O)(=O)C3)c1OC
The inhibition of the first is higher: 11.8% for the first, 8.42% for the second.

Compared with `S=C(c1ccc(-c2ccccc2)o1)N1CCCCC1`, `CN1CCN(CCCCOc2ccccc2-c2ccccc2)CC1` is lower in inhibition: 52.2% for the first, 5.8% for the second.

Going from `CC(=O)Nc1nc2c(s1)C(=O)NCC(C)(C)C2` to `CCOC(=O)C(NC(C)=O)C(=O)Nc1ccc(OC)cc1` (stereo not given), the inhibition rises from -8.85% to -2.17%.

Compared with `CC1CN(C(=S)Nc2ccc(S(N)(=O)=O)cc2)CC(C)O1` (stereo not given), `CC(NC(=S)Nc1ccc(S(N)(=O)=O)cc1)c1ccc2c(c1)OCO2` (stereo not given) is lower in inhibition: 13.9% for the first, -1.17% for the second.

Going from `O=C(CCS(=O)(=O)c1cccc2nonc12)NCCc1ccccc1Cl` to `CCOC(=O)c1ccccc1CN1C(=O)c2ccccc2S1(=O)=O`, the inhibition falls from 0.62% to -6.44%.

First: OC(CN=c1sc2ccccc2n1CC(O)COc1ccccc1)COc1ccccc1 (stereo not given)
Second: CC(Sc1nnc(COc2ccccc2)n1-c1ccccc1)C(=O)O (stereo not given)
The inhibition of the first is higher: 22.7% for the first, -12.2% for the second.

Compared with `Cc1ccc(S(=O)(=O)N2CCN(C(=O)CSc3cc(C)ccc3C)CC2)c(C)c1`, `O=C(c1cccnc1)N1CCN(S(=O)(=O)c2cccs2)CC1` is lower in inhibition: 13.7% for the first, -17.9% for the second.

Compared with `CCCOC1CCCN(C(=O)c2cc(COc3cncc(Cl)c3)on2)C1` (stereo not given), `CCOc1c2ccc(C(=O)NC3CCCc4ccccc43)cc2nn1CC` (stereo not given) is lower in inhibition: 3.11% for the first, 0.09% for the second.

Compared with `CCCCNS(=O)(=O)c1ccc(S(=O)(=O)n2cnc3ccccc32)cc1`, `Cc1ccc(S(=O)(=O)c2cc3c(=O)n4cccc(C)c4nc3n(CCc3ccccc3)c2=N)cc1C` is lower in inhibition: -0.9% for the first, -4.62% for the second.

Compared with `CC1=CC(C)(C)Nc2ccc(OC(=O)C(Cc3ccccc3)N3C(=O)C4CCCCC4C3=O)cc21` (stereo not given), `O=C(COC(=O)CN1C(=O)C2CCCCC2C1=O)Nc1ccc(F)c(F)c1F` (stereo not given) is lower in inhibition: 38.3% for the first, 14.5% for the second.

First: CC1CCCCC1NC(=O)CCS(=O)(=O)c1ccc2c(c1)NC(=O)CO2 (stereo not given)
Second: CCCCN(C(=O)c1ccc(S(=O)(=O)N2CCOCC2)cc1)C1CCS(=O)(=O)C1 (stereo not given)
The inhibition of the first is higher: 4.88% for the first, -2.48% for the second.

First: CN(C)N(C)C(=O)C(O)(c1ccccc1)c1ccccc1
Second: O=C(NCCOc1ccccc1)c1ccccc1F
The inhibition of the first is lower: -19.5% for the first, -13.3% for the second.

Going from `N=c1n(Cc2ccc(Cl)cc2)c2ccccc2n1CC(O)c1ccco1` (stereo not given) to `Cc1cccc(C)c1NC(=O)c1ccc(CN2CCc3ccccc3C2)cc1`, the inhibition falls from 8.27% to 4.01%.

Compared with `O=C(Nc1ncccc1O)c1ccc(C(=O)c2ccccc2)cc1`, `COc1ccc(C(=O)NCc2nnc(SCCOc3ccccc3)n2C)cc1` is lower in inhibition: -5.63% for the first, -13% for the second.

Compared with `CN1CCc2nc(SC(C(=O)O)c3ccccc3)c(C#N)c(-c3cccs3)c2C1` (stereo not given), `CC(C)[C@H](NC(=O)N1CCn2c1nc1ccccc12)C(=O)NCc1ccc2c(c1)OCO2` is lower in inhibition: 33.9% for the first, 20.7% for the second.

First: Cc1noc(C)c1C(=O)OC(C)C(=O)Nc1ccc2c(c1)OCO2 (stereo not given)
Second: CCOC(=O)c1c(C)nn(-c2ncccc2NC(=O)CCC(=O)O)c1C
The inhibition of the first is higher: 7.92% for the first, -27.7% for the second.

Compared with `O=S1(=O)N=C(N(CCO)/N=C/c2ccccc2F)c2ccccc21`, `O=C(CCc1ccc(O)cc1)NN=Cc1cc(Br)ccc1O` is higher in inhibition: -22.8% for the first, -4.92% for the second.

Compared with `COc1cc(C(F)(F)F)c(C(=O)N(C)c2ccc(Cl)cc2)cn1`, `CCOc1c2ccc(C(=O)NCc3ccc(OC(F)(F)F)cc3)cc2nn1C` is lower in inhibition: 5.85% for the first, 1.65% for the second.

Going from `OCC[C@H]1C[C@H](O)[C@@H](O)[C@]2(Cc3ccccc3CO2)O1` to `O=C(CCC(=O)OCC(F)(F)C(F)F)NCc1ccccc1`, the inhibition rises from 0.59% to 1.98%.

Compared with `CCN(CC)S(=O)(=O)c1cccc(-c2n[nH]c(=S)n2/N=C/c2ccc(C(=O)OC)cc2)c1`, `Cc1cc(-c2n[nH]c(=S)n2/N=C/C(Br)=C/c2ccccc2)n[nH]1` is higher in inhibition: 13.1% for the first, 23.4% for the second.

Compared with `COc1ccc(OC)c(-n2cc3c(=O)n(C)c(=O)n(C)c3c2)c1`, `Cc1ccc(OCCOCCOc2ccc(Br)cc2/C=N\NC(=O)c2ccncc2)cc1` is higher in inhibition: 17.5% for the first, 40.5% for the second.

Going from `CC[C@]12c3[nH]c4cc(CCC(=O)N(C)C)ccc4c3CCN1C(=O)[C@@H](CC(=O)NCC13CC4CC(CC(C4)C1)C3)C[C@@H]2C(=O)N1CCN(C(=O)C2CC2)CC1` to `CCOC(=O)Cc1ncccc1C(=O)Nc1ccc(OC(F)(F)F)cc1`, the inhibition falls from 0.29% to -20.5%.

First: O=c1[nH]c(/C=C\c2cccc(C(F)(F)F)c2)nc(O)c1[N+](=O)[O-]
Second: O=S(=O)(Nc1cccc(Oc2ccc(Cl)cc2)n1)c1ccc(F)cc1
The inhibition of the first is higher: 1.8% for the first, -6% for the second.

Going from `O=C1NC(=Nc2ccc(Cl)cc2)SC1Cc1cccc(Cl)c1Cl` (stereo not given) to `C[n+]1cccc(C(=O)O)c1`, the inhibition rises from -30.1% to -8.19%.

`COc1ccc2c(c1)c(=Cc1ccc(N(C)C)cc1)c1cc(-c3ccccc3)[n+](C)n12` was tested, and the inhibition was 70% (active).
In the case of `COc1cc(OC)c(C(=O)Nc2ccc(N(C)C)cc2)cc1OC`, the inhibition is reported as 70.5% (active).
With `OCCN1CCN(C(=S)c2ccc(-c3ccccc3)cc2)CC1` the inhibition was 66.4% (active).
`Oc1c(C=Nc2cccc3nsnc23)ccc2ccccc12` was tested, and the inhibition was 64.6% (active).
`c1ccc(-c2cn3c(n2)CCc2ccc4cccnc4c2-3)cc1` was tested, and the inhibition was 107% (active).
In the case of `Nc1ccc2nc3c(=O)[nH]c(=S)[nH]c3nc2c1`, the inhibition is reported as 83.3% (active).
In the case of `CC1=CC(C)(C)Nc2ccc(OC(=O)CN3C(=O)C4CCCCC4C3=O)cc21` (stereo not given), the inhibition is reported as 70.6% (active).
In the case of `O=C(NC1=CC(=O)c2ccccc2C1=O)c1ccccc1`, the inhibition is reported as 80.4% (active).
With `COc1ccc(OCc2nnc3n2N=C(c2ccccc2)C(CC(=O)O)S3)cc1` (stereo not given) the inhibition was 88.1% (active).
With `CCOC(=O)C1=C(c2ccc(OC)cc2)C(=O)c2ccccc2C1=O` the inhibition was 101% (active).
With `COc1ccc(Cl)cc1NC(=O)CN(C)C(=O)CCCc1c[nH]c2ccccc12` the inhibition was 78.4% (active).
For `S=c1[nH]nc(-c2cc(-c3ccccc3)n[nH]2)n1/N=C/c1c2ccccc2cc2ccccc12`, the inhibition was 59.1% (active).
For `O=C1OC(Oc2ccc(Br)cc2)(c2ccccc2)c2ccccc21` (stereo not given), the inhibition was 69.2% (active).
With `CC(=O)N(C1=C(Cl)C(=O)c2ccccc2C1=O)c1ccc(C(=O)O)cc1` the inhibition was 120% (active).
`COc1ccc(CC(=O)NCC(=O)N/N=C/c2cc(Br)ccc2OC)cc1` was tested, and the inhibition was 99.2% (active).
`O=[N+]([O-])c1c(NCCO)cc(Sc2nc3ccccc3s2)c2nonc12` was tested, and the inhibition was 89.2% (active).
In the case of `O=c1oc2ccccc2cc1-c1cn(-c2ccccc2)c(=S)[nH]1`, the inhibition is reported as 64% (active).
`O=C(Nc1ccc(OC(F)(F)F)cc1)c1ccc2c(c1)no[n+]2[O-]` was tested, and the inhibition was 69.8% (active).
